Hits are enriched below; roughly 3.5% of the tested compounds scored in any of these assays.
TEAD-YAP inh = TEAD-YAP interaction inhibition; HEK-TIYL cells, TEAD-Gal4/YAP UAS-luciferase luminescence; inhibition, % at 9.12 µM; 640,000 tested, 1.4% active; in the data active = inhibition above about 32%;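 note: 0% = median of test compound wells and 100% = reference inhibitor wells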
FBW7 act = activators of human E3 ligase FBW7; 650,000 tested, 0.13% active; AlphaScreen FBW7–phospho-cyclin E peptide binding, activator screen; Q969H0; normalized activity (activation), % at 26.1 µM; in the data active = normalized activity above about 1.9%;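 note: purified mutant Fbw7 with reduced substrate affinity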
GPR151 ag = human GPR151 activation; Q8TDV0; PathHunter beta-arrestin GPR151 cells, luminescence; activation, % at 11.2 µM; 650,000 tested, 1% active; AID 1508602; in the data active = activation above about 4.9%;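 note: 0% = median of compound wells and 100% = cells with positive control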
MITF primary = inhibitors of human MITF; inhibition, % at 2.6 µM; 650,000 tested, 0.91% active; AID 1259374; AlphaScreen MITF homodimerization, bead proximity signal; in the data active = inhibition above about 50%;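 note: 0% = vehicle wells with protein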
Target sequence (O75030 whole entry, looked up): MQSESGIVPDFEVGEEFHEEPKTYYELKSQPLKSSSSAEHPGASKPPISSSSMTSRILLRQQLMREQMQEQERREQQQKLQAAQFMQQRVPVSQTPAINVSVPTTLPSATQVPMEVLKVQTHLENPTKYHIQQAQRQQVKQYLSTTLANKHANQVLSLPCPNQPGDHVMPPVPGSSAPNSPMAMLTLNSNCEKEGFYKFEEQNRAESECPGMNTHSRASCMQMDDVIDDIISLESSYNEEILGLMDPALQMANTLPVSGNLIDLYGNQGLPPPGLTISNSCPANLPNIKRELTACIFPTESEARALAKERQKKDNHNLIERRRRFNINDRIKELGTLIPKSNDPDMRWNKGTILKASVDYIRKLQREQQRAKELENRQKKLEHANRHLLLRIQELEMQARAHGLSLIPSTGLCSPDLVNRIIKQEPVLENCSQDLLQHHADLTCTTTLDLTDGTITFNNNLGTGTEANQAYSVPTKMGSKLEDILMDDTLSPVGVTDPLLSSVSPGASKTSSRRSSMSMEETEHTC
MITF inh conf = confirmation of human MITF inhibitors. shares compounds with MITF primary. AlphaScreen MITF homodimerization, biotin/His-MITF beads. inhibition, % at 2.6 µM. 4,700 tested, 16% active;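 active = inhibition above a cutoff derived from the DMSO control wells, cut at about 28% in these data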;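 note: 0% = MITF dimer wells with DMSO only; inhibitors lower the bead chemiluminescence by keeping MITF from dimerizing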
AlphaScreen intf2 = optically interferes with AlphaScreen signal; AID 1259376; inhibition, % at 2.6 µM; 4,700 tested, 7.6% active; shares compounds with MITF primary; LysRS AlphaScreen counterscreen, signal interference, triplicate;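 active = inhibition above a cutoff derived from the DMSO control wells, cut at about 30% in these data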
The depositor's hits bear a star; x = not tested or not shown.

SMILES	TEAD-YAP inh	FBW7 act	GPR151 ag	MITF primary	MITF inh conf	AlphaScreen intf2
O=[N+]([O-])c1ccc(-c2nc(/C=C3\C=Nc4ccccc43)c(O)o2)cc1	-3.1	-0.1	3.6	4.0	x	x
CCCCOC(=O)c1ccc(NC(=O)CN(C)C2CCN(C)CC2)cc1	-27.2	-0.1	-1.0	57.7*	10.4	17.1
CCCCNCCOCCOc1ccc(C)c(C)c1	0.9	0.1	0.9	60.9*	0.3	3.6
CCS(=O)(=O)N1CCN(Cc2ccc(OC)cc2OC)CC1	6.9	0.0	-0.5	41.7	x	x
COc1ccc(CN2CCN(Cc3ccco3)CC2)cc1Br	1.9	-0.2	-0.3	72.3*	12.1	15.8
CCSc1nc2c(c(=O)[nH]1)C(c1ccc(O)c(OC)c1)C1=C(CCCC1=O)N2 (stereo unspecified)	0.6	0.2	-1.1	60.5*	0.0	7.9
COc1cccc(CN2CCN(C(=O)c3cccc4ccccc34)CC2)c1OC	-3.5	0.3	-2.0	53.7*	9.6	-11.6
CCOc1ccccc1NC(=O)C12CCC(C)(C(=O)C1)C2(C)C (stereo unspecified)	6.3	1.5	0.7	14.5	x	x
COc1ccc(S(=O)(=O)N2CCC(N3CCN(c4ccccc4F)CC3)CC2)cc1	9.0	0.1	0.4	52.0*	6.7	-1.1
C/C=C/c1ccc(OCCN2CC(C)OC(C)C2)c(OC)c1 (stereo unspecified)	10.7	-0.2	-2.6	64.3*	-2.6	5.6
CC1CCN(C(=O)CN2C(=O)NC(Cc3ccccc3)(Cc3ccccc3)C2=O)CC1	5.9	0.0	-2.3	3.7	x	x
CCNc1nc(N)c(C(=O)c2ccccc2)s1	29.0	0.0	-1.6	4.1	x	x
COc1cc(C(=O)N2CCN(Cc3ccccc3[N+](=O)[O-])CC2)cc(OC)c1OC	1.7	0.2	2.1	67.1*	-16.6	-4.3
CCc1ccc(CN2CCN(Cc3cccc(OC)c3OC)CC2)cc1	-4.9	-0.5	-1.1	63.7*	8.0	15.1
c1ccc(-c2nc(NC3CC3)c3ncn(-c4ccccc4)c3n2)cc1	4.8	-0.2	-2.5	-2.4	x	x
S=C(NCc1ccco1)N(Cc1ccccc1)Cc1ccccc1	1.9	-0.2	1.3	3.0	x	x
COc1cc(CN2CCN(C/C=C/c3ccccc3)CC2)ccc1O	3.1	0.2	-0.9	52.0*	-0.2	2.9
Cc1ncn(-c2ccc(Nc3ncc4cccc(-c5ccccc5)c4n3)cc2)n1	9.2	-0.6	0.5	5.5	x	x
Cc1cc(NC(=O)C2CC2C(=O)O)ccc1C(C)C (stereo unspecified)	-1.6	0.1	1.1	-1.9	x	x
CC(=O)Nc1c(N2CCCC2)cnn(-c2ccccc2)c1=O	1.1	0.1	1.1	-10.9	x	x
OCCN(Cc1ccccc1)Cc1cccc(F)c1	-17.6	0.7	-0.1	57.0*	8.6	8.6
CCOc1cc(C(=O)N2CCCC2)cc(Cl)c1OC	0.0	0.1	-0.8	-9.1	x	x
CCOC(=O)c1c(C)oc(NC(=O)c2ccc([N+](=O)[O-])cc2Cl)c1C#N	1.7	-0.1	1.1	53.8*	8.2	13.0
COc1ccc(NC(=O)NNC(=O)c2cc(C3CC3)nc3ccccc23)c(OC)c1	-2.0	0.2	1.3	61.4*	6.1	20.2
Cc1ccc(NC(=O)Nc2nnc(COc3ccc(Br)cc3)s2)cc1	-0.6	0.1	-0.7	8.8	x	x
SMILES	TEAD-YAP inh	FBW7 act	GPR151 ag	MITF primary	MITF inh conf	AlphaScreen intf2
O=C(CN1CCSCC1)N/N=C/c1cccnc1	-6.6	0.3	-1.3	51.2*	-5.4	0.9
Cc1cc2c(c(=O)[nH]1)C(c1cc3c(cc1Br)OCO3)C(C#N)=C(N)O2 (stereo unspecified)	-0.3	-0.1	1.4	-1.5	x	x
Cc1cc(C)c2nc3c(cc2c1)CN(Cc1ccco1)C(=O)CO3	-11.6	-0.1	0.7	4.1	x	x
O=C(COc1ccccc1F)Nc1nccs1	-1.4	-0.1	-8.1	5.9	x	x
Cc1ccc2nc(-c3ccc(NC(=O)CNCC(C)(C)CN(C)C)cc3)sc2c1	2.5	-0.2	-0.8	51.7*	-2.5	7.9
COc1ccc(C)cc1N(CC(=O)Nc1ccccc1F)S(C)(=O)=O	7.5	0.0	-1.4	2.4	x	x
COc1ccc(CN2CCN(Cc3ccccc3F)CC2)c(OC)c1	5.0	0.1	-0.9	81.1*	1.3	11.3
Cc1ccc(S(=O)(=O)N(CC(=O)NCC2CCCO2)c2ccccc2Cl)cc1 (stereo unspecified)	4.9	-0.1	1.4	-18.8	x	x
COc1cccc(CN2C(=O)CCC2CCNCc2cc3c(cc2Cl)OCO3)c1 (stereo unspecified)	-2.8	0.1	-1.0	9.2	x	x
CCOC(=O)c1ccccc1NC(=O)CSc1nc2n[nH]c(C)c2c(=N)n1-c1ccc(Br)cc1	-12.2	-0.4	0.8	13.4	x	x

High-throughput results from PubChem BioAssay.
